{"source": "PubChem BioAssay (NCI)", "note": "About 79,000 compounds went through this panel and 15% of them were active in at least one assay; those are over-represented in the sample as a whole. Unmarked numbers belong to inactive results. Activity calls are given as the source filed them. Rule as the data show it: active = growth inhibition above about 70%; inactive = the rest."}
{"assay": "NCI Yeast Anticancer Drug Screen. Data for the mlh1 rad18 strain (AID 175)", "settings": "S. cerevisiae mlh1 rad18 strain growth inhibition; at 50.0 µM; stronger effect = higher value", "method_in_brief": "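Vehicle-treated cultures served as the reference for growth inhibition in a yeast strain carrying DNA damage repair alterations exposed to each compound.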"}
{"compound": "Cc1ccc(C(C)C)c(OCC(=O)O)c1", "growth inhibition": "25.6%"}
{"compound": "CSc1nc2[nH]ncc2c(=O)[nH]1", "growth inhibition": "-6.15%"}
{"compound": "Nc1ccccc1SC1CC(=O)N(c2ccc(Cl)c(Cl)c2)C1=O", "note": "(configuration not stated)", "growth inhibition": "-5.4%"}
{"compound": "COc1ccc(C)cc1NC(=O)SC(C)C", "growth inhibition": "6.1%"}
{"compound": "O=C(O)C1CCCN1C(=O)OCc1ccccc1", "note": "(configuration not stated)", "growth inhibition": "-8.9%"}
{"compound": "Oc1cc(O)c2c(c1)O[C@H](c1ccc(O)c(O)c1)[C@@H](O)C2", "growth inhibition": "-18.1%"}
{"compound": "CN(C)c1ncnc2c1cnn2C", "growth inhibition": "2.65%"}
{"compound": "Oc1cc2ccccc2c(-c2c(O)c(O)cc3ccccc23)c1O", "growth inhibition": "91.7% (active)"}
{"compound": "NC(CO)(CO)c1ccccc1", "growth inhibition": "29.9%"}
{"compound": "C=C1SC(=Nc2c(C)cccc2C)N(c2nc(Cl)nc(Cl)n2)C12CCCCC2", "growth inhibition": "14.1%"}
{"compound": "NC(=O)NCCO", "growth inhibition": "13.3%"}
{"compound": "CC1=CC(=Nc2ccc(N(C)C)cc2)C=C(C)C1=O", "growth inhibition": "-12.4%"}
{"compound": "CCC(C)C1CCC(O)CC1", "note": "(configuration not stated)", "growth inhibition": "18.9%"}
{"compound": "Cc1cc2nc(C)c(C)nc2cc1C", "growth inhibition": "-20.4%"}
{"compound": "CC(=O)c1cccs1", "growth inhibition": "6.7%"}
{"compound": "CN(C)c1ccc(O)c2c1CC1CC3C(N(C)C)C(=O)C(C(N)=O)=C(O)C3(O)C(=O)C1=C2O", "note": "(configuration not stated)", "growth inhibition": "32.9%"}
{"compound": "CC(=O)N(C)N=Nc1ccc(C)cc1", "growth inhibition": "-4.05%"}
{"compound": "Nc1cc2ccccc2c(O)c1O", "growth inhibition": "14.2%"}
{"compound": "CC1(C)CC(=O)C=C(N)C1", "growth inhibition": "5.45%"}
{"compound": "COc1ccc2c(c1)Nc1ccccc1S2", "growth inhibition": "-16.2%"}
{"compound": "CSCCC(NC(=O)C(Cl)Cl)C(=O)O", "note": "(configuration not stated)", "growth inhibition": "3.4%"}
{"compound": "CCOC(=O)c1ccc(C(C)(C)C)cc1", "growth inhibition": "6.5%"}
{"compound": "Cc1cc(NC(=O)c2ccccc2)c(Cl)cc1N", "growth inhibition": "-7.95%"}
{"compound": "CC(C)(C)[Si](C)(C)OCC1OC(n2cnc3c(N)ncnc32)CC1OS(C)(=O)=O", "note": "(configuration not stated)", "growth inhibition": "0.5%"}
{"compound": "CCCCCCCCNC(=O)C(C)C", "growth inhibition": "-11.9%"}
{"compound": "O=C1C=C[C@H](O)[C@@]2(CO)O[C@@H]12", "growth inhibition": "11.7%"}
{"compound": "CCOC(=O)N[C@H]1CCc2cc(OC)c(OC)c(OC)c2-c2ccc(SC)c(=O)cc21", "growth inhibition": "-1.55%"}
{"compound": "Cc1cccc(C)c1NC(=S)/N=C\\c1c(O)[nH]c(=O)[nH]c1=O", "growth inhibition": "-57.2%"}
{"compound": "Nc1ccc2ccccc2c1-c1c(N)ccc2ccccc12", "growth inhibition": "-2.65%"}
{"compound": "CN(C)Cc1ccccn1", "growth inhibition": "2.55%"}
{"compound": "CN(C)c1ccc2nc3ccc(=[N+](C)C)cc-3oc2c1", "growth inhibition": "-12%"}
{"compound": "N#Cc1ccc(OC(=O)Nc2cc(Cl)cc(Cl)c2)cc1", "growth inhibition": "-3.55%"}
{"compound": "CCOC(=O)c1cc(Cl)c(O)c(Cl)c1", "growth inhibition": "13.9%"}
{"compound": "COc1cc(N)c2ncccc2c1Cl", "growth inhibition": "30.4%"}
{"compound": "Cc1ccc(OC(=O)c2ccccc2)cc1", "growth inhibition": "-14.6%"}
{"compound": "N#CC1(O)CCCCC1", "growth inhibition": "28.4%"}
{"compound": "CS(=O)CC(=N\\O)/C(CS(C)=O)=N\\O", "note": "(configuration not stated)", "growth inhibition": "9.2%"}
